A selection: hits, their analogues and other compounds. The true share with any hit is near 1.7%.
GLP1R inv ag: acts as inverse agonist at human GLP-1 receptor; P43220; HEK293 GLP-1R CRE-luciferase, luminescence, 24 h; GLP-1R form is constitutively active; Potency, µM (series often up to 38.3 µM), for the others: top-dose activity change, negative = inhibition, usual class: inhibitors; 410,000 compounds, 1.6% hits; further: on the % scale 0 is the no-effect control and ±100 the full control effect; nearly all actives have a fitted effect of over 55% in size
Target sequence (P43220 whole entry, looked up): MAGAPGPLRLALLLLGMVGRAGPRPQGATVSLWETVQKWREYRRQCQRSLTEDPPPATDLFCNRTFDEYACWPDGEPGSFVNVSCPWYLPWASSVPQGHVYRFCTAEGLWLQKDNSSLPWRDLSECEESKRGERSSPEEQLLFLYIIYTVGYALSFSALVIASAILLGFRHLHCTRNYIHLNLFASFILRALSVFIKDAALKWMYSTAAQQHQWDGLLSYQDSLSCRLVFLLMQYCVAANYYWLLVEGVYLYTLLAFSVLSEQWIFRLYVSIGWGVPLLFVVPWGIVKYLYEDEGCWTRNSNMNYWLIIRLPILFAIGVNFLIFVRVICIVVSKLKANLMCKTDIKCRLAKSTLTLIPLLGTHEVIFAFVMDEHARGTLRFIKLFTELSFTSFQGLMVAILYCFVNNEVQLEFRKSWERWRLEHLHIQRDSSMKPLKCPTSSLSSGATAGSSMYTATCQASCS
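Readout was luciferase luminescence, measured 12 min after detection reagent at room temperature. Beforehand, GLP-1R reporter HEK293 cells had sat 12 h, then received compounds for 24 hr at 37 deg C.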
GLP1R cytotox: cytotoxic in the GLP-1 receptor inverse agonist counter-screen | HEK293 cAMP-luciferase reporter cells, luminescence, 24 h | Potency, µM (series often up to 38.3 µM), without a hit: at the top dose activity change, negative = inhibition, hits mostly inhibitors | 410,000 compounds, 0.13% hits | AID 624418;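 further: loss of luciferase light is scored as toxicity; on the % scale 0 is the no-effect control and ±100 the full control effect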
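A 23 nL compound transfer followed 12 hours of cell culture at 37 deg C; exposure then lasted 24 hr. Luciferase assay detection reagent was dispensed and plates read for luminescence after a 12 min room-temperature wait.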
GLP1R ag: agonists of human GLP-1 receptor; P43220; HEK293 GLP-1R CRE-luciferase, luminescence, 4-6 h; cells express a hypersensitive GLP-1R form; Potency, µM (doses to about 45.6 µM), for the others: at the highest dose activation, hits mostly activators; 380,000 compounds, 0.007% hits; further: % of control where 0% means no effect
* = called active by the depositor; ? = inconclusive; / = no result given. The call rests on the fitted dose curve; in most records, active means well fitted curve in the direction sought with a large enough effect; inconclusive means small, poorly fitted or top-dose-only effect, or another doubt; inactive means no such curve, though single readings can be large; an effect the other way counts as inactive or inconclusive. Potency means the concentration at half of the fitted maximal effect.

SMILES	GLP1R inv ag	GLP1R cytotox	GLP1R ag
CC(O)(c1ccc(F)c(F)c1)c1nc(-c2cc(F)cc(F)c2)cs1 (stereo not given)	?	-1.4%	-4.2%
COC(=O)c1cn(Cc2cc(OC)ccc2OC)cc(F)c1=O	10.8%	4.7%	2.1%
COC(=O)[C@]12CCC(C)(C)C[C@@H]1[C@@H]1C(=O)C=C3[C@@]4(C)C=C(C#N)C(=O)C(C)(C)[C@@H]4CC[C@@]3(C)[C@]1(C)CC2	/	/	5.0%
CCc1ccc(OCC(=O)NC2CCCCC2)c(Br)c1	?	12.5%	16.5%
Cc1ccc(C2N(c3ccc(Cl)cc3)C(=O)N3CCCN23)cc1 (stereo not given)	10µM*	-8.2%	8.3%
Cc1ccc(S(=O)(=O)NC(C)C(c2cccs2)N2CCN(C)CC2)cc1 (stereo not given)	?	-0.1%	-1.7%
CCN1CCN(c2ncc3c(n2)CCN(Cc2ccccc2C)C3)CC1	?	-13.4%	/
CCc1nc2ccc(C(=O)N3CCN(S(=O)(=O)CC)CC3)cn2c1N(CCC(C)C)CCN(C)C	26.7%	13.9%	0.4%
CCCc1ccc(C(=O)NNc2cc(Cl)ccc2Cl)cc1	1.26µM*	-7.3%	-0.3%
CSc1cccc(NC(=O)C2CCN(c3nc4ccccc4[nH]3)CC2)c1	-5.8%	-6.1%	/
Cc1ccc(NC(=O)CN(C)Cc2cccs2)cc1Cl	?	3.2%	23.2%
O=c1[nH]c(=S)[nH]c2c1C(c1ccccc1)OC(C1CCCCC1)C2 (stereo not given)	4.2%	5.2%	7.0%
O=C(NC(c1ccc(F)cc1)c1ccc2ccccc2n1)C1CCN(CCOc2ccc(Cl)cc2Cl)CC1 (stereo not given)	?	11.2µM*	-5.9%
CCOC(=O)C1Nc2c(F)cc(C)cc2C2c3ccccc3CC12 (stereo not given)	10µM*	26.2%	-4.2%
O=C(NCc1ccc(F)cc1)C(Cc1ccccc1)n1cccc1 (stereo not given)	11.2µM*	2.2%	3.3%
CCCOc1ccc(CCc2n[nH]c(=S)n2Cc2ccccc2)cc1	8.91µM*	-2.0%	0.7%
COc1ccc(Cl)cc1NC(=O)CN(C)C(=O)c1cc2c(s1)CCCC2	5.01µM*	?	3.4%
CC(C)c1ccc(NC(=O)[C@H](Cc2c[nH]c3ccccc23)NC(=O)[C@@H]2Cc3ccccc3CN2)cc1	?	-16.4%	0.4%
CC(=O)c1cccc(NC(=O)C(C)OC(=O)CN2C(=O)NC(C)(C)C2=O)c1 (stereo not given)	10.1%	3.4%	-0.4%
CC1CCN(c2ccc(C(=O)Nc3ccc4c(c3)OCO4)cc2[N+](=O)[O-])CC1	6.31µM*	-25.0%	0.7%
CCCOc1cccc(C(=O)Nc2cccc(-c3nc4ncccc4o3)c2C)c1	12.7%	-2.5%	-0.7%
CN(C)CCN(C(=O)c1ccc2ccccc2c1)c1nc2cc3c(cc2s1)OCCO3	?	-6.5%	2.2%
CCCSc1cc(N2CCCC2)nc(-c2ccccc2)n1	0.2%	17.6%	-4.5%
COc1ccccc1CNC(=O)C1CCN(S(=O)(=O)c2ccc3nc4c(c(C(=O)O)c3c2)CCCC4)CC1	5.0%	2.9%	-5.1%
COc1ccc(CC(=O)N2CCc3c([nH]c4ccccc34)C2c2ccc(SC)cc2)cc1 (stereo not given)	?	12.6%	/
SMILES	GLP1R inv ag	GLP1R cytotox	GLP1R ag
Cc1cc(=O)n(Cc2cccc(Br)c2)c2c1c(C)nn2-c1ccccc1	5.1%	2.9%	/
CCOC(=O)Nc1ccc2c(c1)N(C(=O)CN(CC)CC)c1ccccc1CC2	?	?	6.4%
Cc1ccc(S(=O)(=O)N2C[C@H]3N(C(=O)OC(C)C)N(C(=O)OC(C)C)C[C@H](OC(=O)NCC4CCCCC4)[C@@]3(O)C2)cc1	4.47µM*	?	-3.5%
Cc1cccc(NNC(=O)C(=O)NNc2cccc(C)c2)c1	?	-15.8%	-4.3%
O=C(Nc1ccc(Oc2cccnc2)cc1)c1ccc([N+](=O)[O-])cc1	-10.7%	15.5%	3.9%
CCNc1ccc(Br)cc(C(=O)/C=C/c2ccc3c(c2)OCO3)c1=O	23.7%	10.5%	3.8%
COc1cccc(NS(=O)(=O)c2cc3c4c(c2)C(C)C(=O)N4CCC3)c1 (stereo not given)	-4.9%	-5.8%	/
O=C(CC(C(=O)c1ccccc1)c1ccccc1)c1ccccc1 (stereo not given)	10µM*	8.5%	1.7%
Cc1ccc(C(=O)C=CNNC(=O)c2ccccc2)cc1	-35.8%	-3.9%	-1.7%
CCN(C[C@H]1N[C@@](CC)(C(=O)OC)[C@H]2C(=O)N(C)C(=O)[C@@H]12)S(=O)(=O)c1ccc(OC(F)(F)F)cc1	18.3%	-1.3%	1.1%
COc1ccc(NC(=O)C2C(c3ccccc3)C2(Cl)Cl)cc1 (stereo not given)	10µM*	-7.6%	-3.1%
O=C(c1ccc(OC2CCN(Cc3ccccc3C(F)(F)F)CC2)cc1)N1CCCCC1	5.01µM*	?	-4.3%
COc1ccc(OC)c(NC(=S)N(CCc2c(C)[nH]c3ccccc23)Cc2cccs2)c1	?	-3.3%	7.7%
CCOc1ccc(N2C(=O)C(CC(=O)Nc3ccc(F)cc3)N(Cc3ccccn3)C2=S)cc1 (stereo not given)	10µM*	-5.3%	12.9%
CC(=O)C[C@H]1[C@H](O[C@H]2[C@H](OC(C)C(=O)N[C@@H](C)C(=O)N[C@H](CCC(=O)N[C@@H](CCCCN)C(=O)N[C@H](C)C(=O)O)C(N)=O)[C@@H](NC(=O)O)C(O)O[C@@H]2CO)O[C@H](CO)[C@@H](O)[C@@H]1O (stereo not given in full)	/	/	16.2%
Cc1c(Cl)cccc1NC(=O)Cn1cnc2nc3c(cc2c1=O)CCCC3	6.2%	-13.2%	/
COc1ccc2c(=O)c(C)c(-c3ccccc3)oc2c1CN(C)C	/	/	2.6%
Cc1cc(C)c(-n2nnnc2SCC(=O)c2cccs2)c(C)c1	12.6µM*	0.7%	9.7%
COc1ccccc1CN1CCC(n2nccc2NC(=O)CCCc2ccccc2)CC1	?	-15.2%	15.0%
CCOC(=O)c1cc(-c2ccccc2)nn1CC1CC(c2ccc(OC)cc2)=NO1 (stereo not given)	?	4.4%	6.0%
FC(F)(F)c1ccccc1Cc1c(-c2cccc(Cl)c2)nc2ccc(Cl)cn12	9.7%	-5.2%	2.1%
Cc1ccc(C(c2nnnn2Cc2ccccc2)N2CCN(Cc3ccccc3)CC2)cc1 (stereo not given)	10µM*	-24.5%	-8.9%
Cc1cccc(CCNC(=O)c2ccc3c(c2)nc2n3CCOC2)c1	-7.5%	2.6%	/
O=C(Cn1cc(SCc2ccc(C(F)(F)F)cc2)c2ccccc21)N1CCCCCC1	7.08µM*	0.3%	/
COc1ccc(CN2CCN(C(=O)c3ccco3)CC2)c(OC)c1OC	15.7%	2.3%	-2.4%
Oc1ccccc1N=N/C(=N/Nc1ccccc1O)c1ccccc1	-2.0%	-16.4%	0.4%
COc1ccc(NC(=O)CSc2n[nH]c(-c3ccccc3)n2)cc1Cl	10.6%	-0.1%	/
Cc1ccc(S(=O)(=O)N2CCOCC2)cc1NC(=O)COc1cccc(Oc2ccccc2)c1	10µM*	11.5%	-1.9%
CCc1nnc(NC(=O)CCC(=O)N2CCN(Cc3ccc(OC)c(F)c3)CC2)s1	-5.9%	6.7%	7.7%

Screening results deposited in PubChem by National Center for Advancing Translational Sciences (NCATS).
